# A selection: hits, their analogues and other compounds. The true share with any hit is near 3.3%.
# RE007 growth inh: qHTS Assay for Inhibitors of the HIV-1 protein Vpr | S. pombe RE007 Vpr strain, BacTiter-Glo ATP luminescence, 24 h | Potency, µM (series often up to 92.2 µM), actives largely listed as inhibitors | 360,000 compounds, 0.21% hits | AID 651644, 2012; active = well fitted falling curve with a large enough effect; inconclusive = small, poorly fitted or top-dose-only effect; inactive = no such curve, though single readings can be large or run the other way; note: nearly all actives have a fitted effect of over 50% in size
#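 Fission yeast strain RE007, carrying one chromosomally integrated HIV-1 vpr copy, was seeded at OD 0.01 in PMG+AL medium with 23 nL pinned compound. After 24 h at 30 °C and 99% humidity, viability was read by BacTiter-Glo luminescence.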
# Giardia FBPA inh-1: qHTS Assay for Inhibitors of Fructose-1,6-bisphosphate Aldolase from Giardia Lamblia; A8B2U2; purified Giardia FBPA; Potency, µM (titrated, usually from 59.6 µM), hits mostly inhibitors; 290,000 compounds, 0.71% hits; AID 2451, 2010; note: nearly all actives have a fitted effect of over 55% in size
#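 Giardia FBPA (40 nM reagent) was preincubated 10 min at RT with compound (up to 57.5 uM final), then substrate plus GAPDH/TPI/NAD/arsenate coupling system with diaphorase/resazurin was added; resorufin fluorescence (525/598 nm) was read after 20 min.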
# Sm TGR block: qHTS Assay for the Inhibitors of Schistosoma Mansoni Peroxiredoxins | Schistosoma mansoni thioredoxin glutathione reductase (TGR), Q962Y6 | purified TGR, DTNB reduction, TNB absorbance 405 nm | Potency, µM (highest dose often 114 µM), usual class: inhibitors | 360,000 compounds, 3% hits; note: nearly all actives have a fitted effect of over 60% in size
#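 First, TGR (20 nM dispensed) and NADPH were mixed with compound. Second, a 15 min room-temperature incubation followed. Third, further NADPH and then DTNB were added to start the reaction. Finally, TNB absorbance was monitored kinetically.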
# LmPK inhibitor: qHTS Assay for Inhibitors of Leishmania Mexicana Pyruvate Kinase (LmPK). purified LmPK, Kinase-Glo ATP luminescence, 1 h. Potency, µM (series often up to 57.5 µM), hits mostly inhibitors. 290,000 compounds, 0.37% hits. AID 1721, 2009
# Target sequence (Q27686 whole entry, looked up): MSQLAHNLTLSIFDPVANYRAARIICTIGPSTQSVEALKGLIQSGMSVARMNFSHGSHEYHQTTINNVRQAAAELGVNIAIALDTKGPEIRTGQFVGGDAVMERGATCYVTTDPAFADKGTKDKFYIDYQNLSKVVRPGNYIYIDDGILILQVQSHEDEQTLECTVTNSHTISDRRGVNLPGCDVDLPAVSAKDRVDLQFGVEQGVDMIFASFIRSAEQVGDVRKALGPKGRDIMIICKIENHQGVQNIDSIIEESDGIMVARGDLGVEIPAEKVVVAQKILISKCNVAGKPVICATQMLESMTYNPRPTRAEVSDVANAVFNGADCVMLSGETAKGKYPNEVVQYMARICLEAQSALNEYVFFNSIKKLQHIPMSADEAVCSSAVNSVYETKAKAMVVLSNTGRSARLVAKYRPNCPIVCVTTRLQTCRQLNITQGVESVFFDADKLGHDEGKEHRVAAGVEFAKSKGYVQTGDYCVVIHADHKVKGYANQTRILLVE
#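 Purified LmPK (0.1 nM) converted ADP (0.1 mM) to ATP with PEP (0.5 mM) in imidazole buffer pH 7.2 with KCl and MgCl2, 1 h at room temperature. ATP was read by Kinase-Glo luminescence; data normalized to uninhibited and no-enzyme controls.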
# Tb PYK inh: qHTS of Trypanosoma Brucei Inhibitors. TbPYK enzyme, Kinase-Glo Plus ATP luminescence, 45 min. Potency, µM (series often up to 76.8 µM), actives largely listed as inhibitors. 410,000 compounds, 0.12% hits; note: nearly all actives have a fitted effect of over 50% in size
#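 In this concentration-response screen, enzyme-free wells defined baseline while DMSO plates tracked drift. Each reaction combined TbPYK, substrate, compound and 130 uM ADP for 45 min at room temperature. Kinase-Glo Plus luminescence gave the signal.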
# Giardia growth: qHTS Assay for Inhibitors of Fructose-1,6-bisphosphate Aldolase from Giardia Lamblia: Giardia lamblia growth inhibition; shares compounds with Giardia FBPA inh-1; Giardia lamblia trophozoite growth inhibition; Potency, µM (top dose mostly 57.5 µM), most hits filed as inhibitors; 1,500 compounds, 5% hits;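 note: trophozoites exposed to compound for 48 h at 37 °C; nearly all actives have a fitted effect of over 70% in size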
# Mammal cell tox: qHTS Assay for Inhibitors of Fructose-1,6-bisphosphate Aldolase from Giardia Lamblia: Mammalian cellular toxicity. shares compounds with Giardia FBPA inh-1. 1,500 compounds, 4% hits. Potency, µM (series often up to 57.5 µM), usual class: inhibitors. AID 2786, 2010. mammalian cell viability counter-screen, qHTS;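 note: Chinese hamster ovary cells used as mammalian cytotoxicity surrogate; viability measured as cellular ATP by luminescence; compound exposure lasted 48 h before reading; nearly all actives have a fitted effect of over 60% in size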
# Giardia FBPA inh-2: qHTS Assay for Inhibitors of Fructose-1,6-bisphosphate Aldolase from Giardia Lamblia: Primary screen confirmation; 1,500 compounds, 5% hits; AID 2787, 2010; Potency, µM (doses to about 57.5 µM), hits mostly inhibitors; shares compounds with Giardia FBPA inh-1; purified Giardia aldolase enzyme activity, qHTS; note: nearly all actives have a fitted effect of over 45% in size
# Rabbit FBPA inh: qHTS Assay for Inhibitors of Fructose-1,6-bisphosphate Aldolase from Giardia Lamblia: Rabbit FBPA Selectivity. shares compounds with Giardia FBPA inh-1. Rabbit muscle FBPA enzyme inhibition, selectivity counter-screen. Potency, µM (series often up to 57.5 µM), usual class: inhibitors. 1,500 compounds, 4% hits. AID 2794, 2010; note: nearly all actives have a fitted effect of over 60% in size
# GAPDH coupling: qHTS Assay for Inhibitors of Fructose-1,6-bisphosphate Aldolase from Giardia Lamblia: Coupling assay counterscreen confirmation | Potency, µM (top dose mostly 57.5 µM), hits mostly inhibitors | AID 2795, 2010 | GAPDH coupling enzyme counterscreen, biochemical, qHTS | shares compounds with Giardia FBPA inh-1 | 1,500 compounds, 6% hits; note: nearly all actives have a fitted effect of over 55% in size
# A number is an active result; i = inactive; ? = inconclusive; nt = no result given; [ ] = dose if it differs, or a comment. Unless noted, calls come from the whole dose curve; as a rule, active = well fitted curve in the direction sought with a large enough effect; inconclusive = small, poorly fitted or top-dose-only effect, or another doubt; inactive = no such curve, though single readings can be large; an effect the other way counts as inactive or inconclusive.
SMILES,RE007 growth inh,Giardia FBPA inh-1,Sm TGR block,LmPK inhibitor,Tb PYK inh,Giardia growth,Mammal cell tox,Giardia FBPA inh-2,Rabbit FBPA inh,GAPDH coupling
CC(C)(C)c1ccc(/C=N/Nc2nncn2N)cc1,i,15.8µM,i,i,i,i[10.4 µM],i,14.1µM,?,?
COc1ccccc1N1CCN(Cc2ccc(SC)cc2)CC1,i,15.8µM,i,i,i,i,i,i,i,i
CC(NC(=S)NNS(=O)(=O)c1cccc([N+](=O)[O-])c1)c1ccccc1 (configuration not stated),i,15.8µM,?,i,i,i,i,i,i,i
CCCCCn1c(-c2ccco2)nc2nc3ccccc3nc21,i,i,?,i,i,nt,nt,nt,nt,nt
CNC(=S)N/N=C/c1ccc(-c2ccc(C(=O)O)cc2)o1,?,18µM,?,14µM,i,i[10.4 µM],i,i,i,i
COC(CNC(=O)CC1C(=O)N(Cc2ccccc2)C(C)c2nc3ccccc3n21)OC (configuration not stated),i,i,i,i,i,nt,nt,nt,nt,nt
Nc1cc2nc3ccccc3oc-2cc1=O,63.1µM,17.7µM,15.8µM,i,i,i[10.4 µM],i,?,i,?
O=C(c1ccccc1)N1CCC2(CC1)OCCO2,i,i,i,i,i,nt,nt,nt,nt,nt
CN1CCC(NCCC(c2ccc(F)cc2)c2ccc(Cl)cc2)CC1 (configuration not stated),i,14µM,i,i,i,?,20µM,i,i,i
CC(=O)c1sc(NC(=O)C2CC(=O)N(Cc3ccccc3)C2)nc1-c1ccccc1 (configuration not stated),i,nt,i,nt,i,nt,nt,nt,nt,nt
CN(C)S(=O)(=O)c1cccc(-n2sc3ccccc3c2=O)c1,i,14.1µM,?,i,3.98µM,?,?,i,22.4µM,i
CC(C)Sc1nc(SCC(=O)O)c2c3c(sc2n1)COC(C)(C)C3,i,i,i,i,i,nt,nt,nt,nt,nt
O=C(Nc1ccc(N2CCOCC2)c(Cl)c1)c1ccc2c(c1)OCCO2,i,i,i,i,i,nt,nt,nt,nt,nt
CCCCC(=O)N/N=C/c1c(O)n(-c2cccc3ccccc23)c(=O)[nH]c1=O,i,15.8µM,i,i,i,i,i,i,i,i
O=C1COc2ccccc2N1Cc1c(F)cccc1Cl,i,i,i,i,i,nt,nt,nt,nt,nt
COc1ccc([N+](=O)[O-])cc1N(CC(=O)N1CCCCC1)S(C)(=O)=O,i,i,i,i,i,nt,nt,nt,nt,nt
O=C1C(SCCO)=C(SCCO)C(=O)c2ccccc21,i,0.889µM,0.501µM,nt,3.98µM,?,11.2µM,6.31µM,?,3.98µM
FC(F)(F)c1cc(-c2ccccc2)nc(N2CCCCCC2)n1,i,i,i,i,i,nt,nt,nt,nt,nt
CCOC(=O)c1[nH]cnc1C(=O)O,i,17.7µM,i,i,i,i,i,i,i,i
Cc1ccc(S(=O)(=O)N2C[C@@H]3[C@H]4CC[C@H](C4)[C@@H]3[C@@H](C)[C@H]2C#N)cc1,i,nt,nt,nt,i,nt,nt,nt,nt,nt
Cc1[nH]n(-c2ccccc2)c(=O)c1C(c1ccc([N+](=O)[O-])cc1)c1c(C)[nH]n(-c2ccccc2)c1=O,i,i,?,i,i,nt,nt,nt,nt,nt
Cc1ccc(Oc2nc(CN3CCOCC3)nc3sc4c(c23)CCC(C)C4)cc1C (configuration not stated),i,i,i,i,i,nt,nt,nt,nt,nt
COC(=O)Cn1ccc(-c2ccc(Cl)cc2)c(C#N)c1=O,i,i,i,i,i,nt,nt,nt,nt,nt
O=C(NNc1cccc(Cl)n1)C(F)(F)F,i,20µM,i,i,i,?,i,i,i,i
O=C(Nc1ncn[nH]1)c1ccccc1O,i,20µM,i,i,i,?,i,i,i,i
Cc1c(C(=O)N2CCN(C(=O)c3ccco3)CC2)oc2c(Cl)cccc12,i,nt,i,nt,i,nt,nt,nt,nt,nt
